# According to PubChem BioAssay (NCI):
# Values joined by “and” are separate entries in the source; they are usually repeats but may differ in a detail not shown here. Equal values may be shown once. The panel holds about 83,000 compounds, 20% with a hit somewhere; the sample as a whole holds those more often.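 The endpoint reported here, percent growth, reads 100 for growth as untreated, 0 for no net growth and -100 for all cells dead.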 Active and inactive are the calls of the source. The calls were made as follows: active = growth percent below 10; inactive = the rest.
# Tested on: HCT-15 colon
# Experiment: NCI-60 one-dose screen, 48 h (100 = growth as untreated, 0 = no growth, -100 = all killed)
# Conditions: 10 µM unless noted
row,Structure (SMILES),growth
1,CCc1ccccc1-c1nc(CN[C@@H]2C[C@@H]3C[C@H]([C@H]2C)C3(C)C)c(C)o1,-71.2% (active)
2,Cc1ccccc1Nc1nnc(-c2c[nH]c3ccccc23)o1,16.8% (inactive)
3,Cc1ccc(/C=C/C(=O)c2ccc(S(=O)(=O)NCCNc3nc(N(C)C)nc(N4CCOCC4)n3)cc2)cc1,46.1% (inactive)
4,COC(=O)c1c(C(=O)OC)c2ccc3c4ccccc4ccc3n2c1C(=O)C(C)Br (configuration not stated),9.95% (active)
5,COc1cc(CNC(=O)C[C@H](C)CCC=C(C)C)ccc1OCc1cn(-c2ccc(Cl)cc2Cl)nn1,79.6% (inactive)
6,Cc1cc(C(NC(=O)C2CC3(CC(Nc4cccc5c4C(=O)N(C4CCC(=O)NC4=O)C5=O)C3)C2)c2ccc3c(c2)OC(F)(F)O3)c(O)c2ncccc12 (configuration not stated),21.1% (inactive)
7,O=C(CSc1nnc(-c2ccc(-c3nc4ccc(Cl)cc4[nH]3)cc2)o1)Nc1ccc(Br)cc1,18.6% (inactive)
8,COc1ccc(-c2nc3ccccc3n2CC(=O)N=Nc2c(O)[nH]c3ccc(OC)cc23)cc1,43.7% (inactive)
9,Nc1cccc(-n2c(COc3ccc(I)cc3)nc3ccccc32)c1,74.6% (inactive) and 104% (inactive)
10,COC(=O)c1cc(C(=O)C(Br)Br)n2c1ccc1c3ccccc3ccc12,34.2% (inactive)
11,O=C(NN1C(=O)/C(=C/C=C/c2ccc([N+](=O)[O-])o2)SC1=S)c1ccc([N+](=O)[O-])cc1,-85.4% (active)
12,Cc1ccc2nc(NC(=O)Nc3cccc(Cl)c3)sc2c1,92% (inactive)
